Data taken from PubChem BioAssay (EPA / NIEHS).
Active and inactive are the calls of the source. How the source made its calls: active means hit-call score of the fitted dose curve at least 0.9, where 1 is the maximum; inactive means score below 0.9.

Key:
Settings in all cases: mRNA level, 48 h; actives raise or lower the signal
[1] = read-out: growth arrest and DNA damage 45 (GADD45A), GADD45A (gene 1647); experiment: LTEA_HepaRG_GADD45A: Life Technologies and Expression Analysis (LTEA) Assay for growth arrest and DNA damage 45 (GADD45A) using HepaRG (AID 2283458)
How it was run: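 Transcript induction or loss, quantified by TaqMan qRT-PCR against three housekeeping genes, is the read-out. HepaRG cells received chemicals for 48 h across eight half-log concentrations from 100 uM in 0.5% DMSO; gain and loss fitted relative to DMSO.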

[2] = read-out: Forkhead box O3 (FOXO3), FOXO3 (gene 2309); experiment: LTEA_HepaRG_FOXO3: Life Technologies and Expression Analysis (LTEA) Assay for Forkhead box O3 (FOXO3) using HepaRG (AID 2283459)
How it was run: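 FOXO3 transcript measured by qRT-PCR (normalized to ACTB, GAPDH, POLR2A) after 48 h exposure of HepaRG cells in serum-free induction medium. Duplicates, eight half-log concentrations up to 100 uM, 0.5% DMSO; gain or loss fitted against DMSO.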

[3] = read-out: ABC Transporter (ABCB1), ABCB1 (gene 5243); experiment: LTEA_HepaRG_ABCB1: Life Technologies and Expression Analysis (LTEA) Assay for ABC Transporter (ABCB1) using HepaRG (AID 2283460)
How it was run: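 ABCB1 transcript level measured by TaqMan qRT-PCR against three housekeeping genes after 48 h chemical exposure of differentiated HepaRG cells. Top concentration 100 uM, half-log steps, eight points, 0.5% DMSO vehicle; bidirectional fit relative to DMSO.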

[4] = read-out: growth arrest and DNA damage 45 (GADD45B), GADD45B (gene 4616); experiment: LTEA_HepaRG_GADD45B: Life Technologies and Expression Analysis (LTEA) Assay for growth arrest and DNA damage 45 (GADD45B) using HepaRG (AID 2283461)
How it was run: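 Human HepaRG monolayers receive chemicals for 48 h at eight half-log concentrations, highest 100 uM, in 0.5% DMSO. Expression is measured by TaqMan qRT-PCR and normalized to ACTB, GAPDH and POLR2A.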

[5] = read-out: ABC Transporter (ABCC3), ABCC3 (gene 8714); experiment: LTEA_HepaRG_ABCC3: Life Technologies and Expression Analysis (LTEA) Assay for ABC Transporter (ABCC3) using HepaRG (AID 2283462)
How it was run: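 Transcriptional change of ABCC3 in HepaRG after 48 h treatment, determined by qRT-PCR normalized to endogenous controls. Concentrations spanned eight half-log steps to 100 uM in 0.5% DMSO.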

[6] = read-out: ABC Transporter (ABCC2), ABCC2 (gene 1244); experiment: LTEA_HepaRG_ABCC2: Life Technologies and Expression Analysis (LTEA) Assay for ABC Transporter (ABCC2) using HepaRG (AID 2283464)
How it was run: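 After plating and 48 h culture, HepaRG medium is replaced with serum-free induction medium and chemicals are added (8 concentrations, max 100 uM, 0.5% DMSO) for 48 h. Total RNA then undergoes qRT-PCR for ABCC2 with housekeeping normalization.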

[7] = read-out: Broad substrate specificity ATP-binding cassette transporter ABCG2 (Homo sapiens) (UniProt Q9UNQ0); experiment: LTEA_HepaRG_ABCG2: Life Technologies and Expression Analysis (LTEA) Assay for ABC Transporter (ABCG2) using HepaRG (AID 2283465)
How it was run: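 ABCG2 transcript was quantified by TaqMan qRT-PCR against three housekeeping genes in HepaRG cells. Cells were treated in duplicate for 48 h across an 8-point half-log series up to 100 uM, with 0.5% DMSO vehicle. Gain or loss versus DMSO was fit.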

[8] = read-out: Peroxisomal acyl-coenzyme A oxidase 1 (ACOX1) gene, ACOX1 (gene 51); experiment: LTEA_HepaRG_ACOX1: Life Technologies and Expression Analysis (LTEA) Assay for Peroxisomal acyl-coenzyme A oxidase 1 (ACOX1) gene using HepaRG (AID 2283467)
How it was run: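 ACOX1 transcript levels were quantified by TaqMan qRT-PCR against three housekeeping genes after 48 h chemical exposure of differentiated human HepaRG cells. Exposure used eight half-log steps topping at 100 uM, 0.5% DMSO vehicle, in duplicate. Bidirectional curve fits were made relative to DMSO.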

[9] = read-out: ABC Transporter (ABCB11), ABCB11 (gene 8647); experiment: LTEA_HepaRG_ABCB11: Life Technologies and Expression Analysis (LTEA) Assay for ABC Transporter (ABCB11) using HepaRG (AID 2283463)
How it was run: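 ABCB11 transcript levels quantified by TaqMan qRT-PCR against three housekeeping genes after 48 h chemical exposure of HepaRG cultures. Concentrations up to 100 uM in half-log steps, 0.5% DMSO vehicle; both induction and suppression scored.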

[10] = read-out: ATP-citrate lyase (ACLY), ACLY (gene 47); experiment: LTEA_HepaRG_ACLY: Life Technologies and Expression Analysis (LTEA) Assay for ATP-citrate lyase (ACLY) using HepaRG (AID 2283466)
How it was run: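 ACLY mRNA quantified by qRT-PCR on Fluidigm arrays against three housekeeping genes, after 48 h chemical treatment of HepaRG cells (top concentration 100 uM, half-log steps, 0.5% DMSO vehicle). Up- or down-regulation fitted relative to DMSO.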

Measured: AC50

Broad substrate specificity ATP-binding cassette transporter ABCG2 (Homo sapiens), sequence (Q9UNQ0 whole entry, looked up): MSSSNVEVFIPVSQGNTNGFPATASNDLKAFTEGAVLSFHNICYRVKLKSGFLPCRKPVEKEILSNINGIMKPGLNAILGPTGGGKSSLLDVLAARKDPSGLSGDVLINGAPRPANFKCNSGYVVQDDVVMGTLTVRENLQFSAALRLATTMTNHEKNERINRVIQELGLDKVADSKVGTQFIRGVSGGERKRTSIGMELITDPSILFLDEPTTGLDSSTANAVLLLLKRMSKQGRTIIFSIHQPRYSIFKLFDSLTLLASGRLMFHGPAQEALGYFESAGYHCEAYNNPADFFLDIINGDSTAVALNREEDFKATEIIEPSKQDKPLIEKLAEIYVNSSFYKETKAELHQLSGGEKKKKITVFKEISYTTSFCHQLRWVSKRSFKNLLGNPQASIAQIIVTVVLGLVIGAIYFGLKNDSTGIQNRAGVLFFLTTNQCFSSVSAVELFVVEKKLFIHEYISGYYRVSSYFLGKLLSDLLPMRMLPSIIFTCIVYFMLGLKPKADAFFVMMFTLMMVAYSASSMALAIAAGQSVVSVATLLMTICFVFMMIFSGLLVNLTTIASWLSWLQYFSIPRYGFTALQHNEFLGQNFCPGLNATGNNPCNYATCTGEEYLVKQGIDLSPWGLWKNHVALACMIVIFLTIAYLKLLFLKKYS

O=[N+]([O-])c1ccc(O)cc1
inactive: [1] | [2] | [3] | [4] | [5] | [6] | [7] | [8]

CCCCCCCCCCCCc1ccccc1S(=O)(=O)O
active: [2] 87.9 µM | [9] 85.7 µM | [6] 12.3 µM | [7] 50 µM | [8] 11.7 µM
inactive: [1] | [3] | [4] | [5]

CC1=C(/C=C/C(C)=C/C=C/C(C)=C/C(=O)O)C(C)(C)CCC1
inactive: [1] | [4] | [5] | [6] | [8]
active: [3] 0.81 µM | [9] 29.4 µM | [7] 3.14 µM

NC(=O)N(O)[C@@H]1C=C[C@H](Oc2cccc(Oc3ccc(F)cc3)c2)C1
inactive: [2] | [3] | [4]
active: [1] 64 µM | [5] 21.1 µM | [6] 82.5 µM | [7] 34.9 µM | [8] 65.1 µM

ClC1=C(Cl)C(Cl)(Cl)C(Cl)=C1Cl
inactive: [1] | [2] | [3] | [4] | [5] | [9] | [6] | [7] | [8]

COCC(C)OCC(C)O (configuration not stated)
inactive: [1] | [3] | [4] | [5] | [9] | [6] | [7] | [8]

C[C@@H]1C[C@H]2[C@@H]3CCC4=CC(=O)C=C[C@]4(C)[C@@]3(F)[C@@H](O)C[C@]2(C)[C@@]1(O)C(=O)COP(=O)(O)O
inactive: [1] | [2] | [3] | [4] | [5] | [6] | [7] | [10] | [8]

O=C(O)Cc1cc(I)c(Oc2cc(I)c(O)c(I)c2)c(I)c1
active: [1] 50.2 µM | [4] 55.4 µM | [5] 52.4 µM | [9] 19.9 µM | [6] 57.7 µM | [7] 51.7 µM | [8] 56.8 µM
inactive: [3]

Cc1oc(-c2ccccc2)nc1CCOc1ccc(C[C@H](Nc2ccccc2C(=O)c2ccccc2)C(=O)O)cc1
active: [1] 12.4 µM | [2] 64.6 µM | [3] 26.5 µM | [4] 58.4 µM | [5] 32.5 µM | [9] 23.6 µM | [6] 28.9 µM | [7] 27.7 µM | [8] 27.3 µM

CC(O)CO (configuration not stated)
inactive: [1] | [3] | [4] | [5] | [9] | [6] | [7] | [10] | [8]

CC(C)(C)c1cc(C(C)(C)C)c(O)c(C(C)(C)C)c1
active: [6] 50 µM | [7] 20.9 µM
inactive: [1] | [2] | [3] | [4] | [10] | [8]

CCC(C)(C)C1CCC(O)CC1 (configuration not stated)
inactive: [1] | [2] | [3] | [4] | [5] | [6] | [7] | [10] | [8]

CCCOC(=O)c1ccc(O)cc1
inactive: [1] | [2] | [3] | [4] | [5] | [9] | [6] | [7] | [8]

CCCCCCCCCCCCN1CCCC1=O
inactive: [1] | [3] | [4] | [5] | [9] | [6] | [7] | [8]

CC(=O)CC(C)(C)O
inactive: [1] | [2] | [3] | [4] | [5] | [6] | [7] | [8]
